Assay outcomes from PubChem.
Autofluor 339 – intrinsic fluorescence of library compounds, ex339/em460 – biochemical, MLSMR library, data from DPM-DC assay, artefact control, profiling panel; compound autofluorescence, ex339/em460 nm, NADH buffer; active compounds read high; 1 = no-compound wells, NADH background; fluorescence fold increase at 10 µM; AID 709; 65,000 tested, 5.5% active;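 active = at 10 µM, mean starting fluorescence two-fold or more over control wells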;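 note: signal is the first read of a kinetic run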
NADH enzymes – inhibitors of enzymes used to reach an NAD/NADH endpoint. coupled PK/LDH NADH assays, four targets. IC50, µM (series often up to 10 µM). 65,000 tested, 0.02% active;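 active = single-dose screening hits from any of four coupled enzyme assays that gave an IC50 when retested across doses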;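 note: the DPM-DC format reads NADH fluorescence rather than 340 nm absorbance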
DPM-DC inhibit – inhibitors of Streptococcus pneumoniae diphosphomevalonate decarboxylase. 65,000 tested, 0.49% active. purified DPM-DC, PK/LDH coupled NADH fluorescence. calls only at 10 µM;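 active = the 320 compounds with the highest percent inhibition in the single-dose primary screen, excluding strongly autofluorescent ones, cut at about 32% in these data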;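 note: kinetic rate of NADH fluorescence loss reporting ADP formed by the decarboxylase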
Abs 340nm – absorbance at 340 nm; compound absorbance at 340 nm, fold over control; fold change at 10 µM; 65,000 tested, under 10 active; AID 708;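 active = at 10 µM dose, initial 340 nm absorbance at least 2 fold that of control wells; inactive = change under 2 fold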;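 note: initial absorbance extrapolated from kinetic A340 decline of NADH oxidation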
PMK inhibit – inhibitors of Streptococcus pneumoniae phosphomevalonate kinase. inhibition, % at 10 µM. purified PMK, PK/LDH-coupled NADH absorbance 340 nm. 65,000 tested, 0.49% active. AID 539;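 active = top-ranked compounds by inhibition in the single 10 µM screen, taking a fixed number of the strongest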
Spn MK inh – blocks S. pneumoniae mevalonate kinase. purified MK, PK/LDH-coupled NADH absorbance 340 nm. 65,000 tested, 0.48% active. inhibition, % at 10 µM;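 active = ranked among the strongest by inhibition in the single 10 µM screen, a fixed top-ranked set picked for dose follow-up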
A number is an active result. Most compounds without a hit are left out; they make up all but 6.5% or so of the library.

What do the screens show for `O=c1nc(-c2ccccc2)c2ccccc2[nH]1`?
Autofluor 339: 2.7; NADH enzymes: inactive; DPM-DC inhibit: inactive; Abs 340nm: inactive; PMK inhibit: inactive; Spn MK inh: inactive

What do the screens show for `CCOC(=O)c1cc(C(O)(C(F)(F)F)C(F)(F)F)c(/N=C/N(C)C)o1`?
Autofluor 339: inactive; NADH enzymes: inactive; DPM-DC inhibit: inactive; Abs 340nm: inactive; PMK inhibit: inactive; Spn MK inh: inactive

Results for CN1CCN(Cc2c(O)ccc3c(=O)c(Oc4ccccc4Cl)c(C(F)(F)F)oc23)CC1 ?
Autofluor 339: inactive; NADH enzymes: inactive; DPM-DC inhibit: inactive; Abs 340nm: inactive; PMK inhibit: inactive; Spn MK inh: inactive

What do the screens show for `O=C(Nc1ccc(F)cc1)N(CCCN1CCOCC1)Cc1cc2cc3c(cc2[nH]c1=O)OCO3`?
Autofluor 339: 2.71; NADH enzymes: inactive; DPM-DC inhibit: active; Abs 340nm: inactive; PMK inhibit: 27.0; Spn MK inh: inactive

How did O=c1oc2c(CN3CCOCC3)c(O)ccc2c2c1CCC2 do in these assays?
Autofluor 339: 3.58; NADH enzymes: inactive; Abs 340nm: inactive; PMK inhibit: inactive; Spn MK inh: inactive

How did O=C(O)C1CCCN1S(=O)(=O)c1ccc2[nH]c(=O)c(=O)[nH]c2c1 (stereo not drawn) do in these assays?
Autofluor 339: inactive; NADH enzymes: inactive; DPM-DC inhibit: inactive; Abs 340nm: inactive; PMK inhibit: inactive; Spn MK inh: inactive

Results for Cc1cc(C)n2nc(SCC(=O)NCc3ccco3)nc2n1 ?
Autofluor 339: inactive; NADH enzymes: inactive; DPM-DC inhibit: inactive; Abs 340nm: inactive; PMK inhibit: 30; Spn MK inh: inactive

Results for O=c1c2cc(N3CCOCC3)ccc2[nH]c(=S)n1CCCN1CCCCCC1 ?
Autofluor 339: 2.9; NADH enzymes: inactive; DPM-DC inhibit: inactive; Abs 340nm: inactive; PMK inhibit: inactive; Spn MK inh: inactive

How did CC1(C)CC(=O)C(C=NCCN2CCN(CCc3ccccc3)CC2)=C(O)C1 do in these assays?
Autofluor 339: inactive; NADH enzymes: inactive; DPM-DC inhibit: inactive; Abs 340nm: inactive; PMK inhibit: active; Spn MK inh: inactive

Results for COc1cc(NC(=O)c2ccc(-c3ccc(Br)cc3)o2)ccc1NC(=O)C(C)C ?
Autofluor 339: 3.8; NADH enzymes: inactive; Abs 340nm: inactive; PMK inhibit: inactive; Spn MK inh: inactive

What do the screens show for `CCC1Oc2ccccc2N(CC(=O)NCCCN2CCN(Cc3ccccc3)CC2)C1=O` (stereo not drawn)?
Autofluor 339: inactive; NADH enzymes: inactive; DPM-DC inhibit: inactive; Abs 340nm: inactive; PMK inhibit: inactive; Spn MK inh: inactive

Results for CCc1c(C)c2cc(Cl)c(O)c(CN(C)C)c2oc1=O ?
Autofluor 339: 3.7; NADH enzymes: inactive; Abs 340nm: inactive; PMK inhibit: inactive; Spn MK inh: inactive

Results for Cc1cc2n(n1)C(c1ccco1)Nc1ccccc1-2 (stereo not drawn) ?
Autofluor 339: inactive; NADH enzymes: inactive; DPM-DC inhibit: inactive; Abs 340nm: inactive; PMK inhibit: inactive; Spn MK inh: inactive

Results for CCN(CCCNC(=O)c1ccc(N2CCCC2=O)cc1)c1cccc(C)c1 ?
Autofluor 339: inactive; NADH enzymes: inactive; DPM-DC inhibit: inactive; Abs 340nm: inactive; PMK inhibit: inactive; Spn MK inh: inactive

Results for Cc1ccc2cc3cc(C(=O)N4CCN(C(=O)c5ccco5)CC4)sc3nc2c1 ?
Autofluor 339: inactive; NADH enzymes: inactive; DPM-DC inhibit: inactive; Abs 340nm: inactive; PMK inhibit: inactive; Spn MK inh: inactive

How did O=C(CCNc1ccc(F)cc1)c1ccco1 do in these assays?
Autofluor 339: inactive; NADH enzymes: inactive; DPM-DC inhibit: inactive; Abs 340nm: inactive; PMK inhibit: inactive; Spn MK inh: inactive

Results for CCOC(=O)c1ccccc1NC(=O)CSc1nnnn1C1CCCCC1 ?
Autofluor 339: inactive; NADH enzymes: inactive; DPM-DC inhibit: inactive; Abs 340nm: inactive; PMK inhibit: inactive; Spn MK inh: inactive

How did COc1ccccc1Oc1coc2c(CN3CCN(C)CC3)c(O)ccc2c1=O do in these assays?
Autofluor 339: 3; NADH enzymes: inactive; Abs 340nm: inactive; PMK inhibit: inactive; Spn MK inh: inactive

How did CC1(C)Oc2ccc(C(=O)NC3CCCC3)cc2N(CC(=O)NC2CCCCC2)C1=O do in these assays?
Autofluor 339: inactive; NADH enzymes: inactive; DPM-DC inhibit: inactive; Abs 340nm: inactive; PMK inhibit: inactive; Spn MK inh: inactive
